In ChEMBL document CHEMBL4513146, “CO-ADD screening of Karazin Kharkiv National University (Ukraine) compounds”:
Potency and affinity values are given separately.

The compounds below were run on Staphylococcus aureus. Settings: Concentration 32 ug.mL-1;; ASSAY_TEST Inhibition of Bacterial Growth; detection method Absorption (OD600); MEDIA CAMHB; plate type 384well; NBS; CORNING #3640; time 18 hr.
Compound `CC(C)(C)Sc1ccc2nn(CC(=O)Nc3ccc(Cl)cc3)c(=O)n2n1` has an Inhibition of 3.13%.
With `COc1ccc(NC(=O)Cn2nc3c(SCc4ccc(Cl)cc4)nccn3c2=O)cc1OC` the Inhibition was 6.14%.
`Cc1cc(C)cc(Nc2nc(C)cc3nn(CC(=O)NCc4ccco4)c(=O)n23)c1` showed an Inhibition of 4.89%.
Work on `CC(C)Sc1ccc2nn(CC(=O)Nc3ccc(Br)cc3F)c(=O)n2n1` yielded an Inhibition of -2.61%.
With `CCc1ccc(N(Cc2ccc(C)cc2)S(=O)(=O)c2cccn3c(C)nnc23)cc1` the Inhibition was 16.56%.
For `Cc1ccc(-n2ccn3c(=O)n(Cc4ccc(Cl)cc4)nc3c2=O)cc1C`, the Inhibition was 0.27%.
With `Cc1cccc(C)c1NC(=O)CSc1nnc2c3cc(-c4ccccc4)nn3ccn12` the Inhibition was -21.6%.
`COc1ccc(-c2cc3c4nn(CC(=O)Nc5ccccc5)c(=O)n4ccn3n2)cc1` gave an Inhibition of 3.97%.
`O=C(CSc1nnc2ccc(C(=O)Nc3cccc(F)c3)cn12)Nc1ccc(F)c(F)c1` was tested, and the Inhibition was 8.43%.
For `Cc1cc(C)cc(NC(=O)Cn2nc3c(Sc4cccc(C)c4)nc4ccccc4n3c2=O)c1`, the Inhibition was 1.17%.
Compound `Cc1cc(C)c(NC(=O)Cn2nc3c(SCc4ccc(Cl)cc4)nccn3c2=O)c(C)c1` has an Inhibition of 3.14%.
`Cc1ccc(Oc2nccn3c(=O)n(CC(=O)Nc4ccccc4F)nc23)cc1` was tested, and the Inhibition was 4.19%.
Work on `COc1ccc(-c2cc3c4nnc(SCC(=O)NCc5ccc(Cl)cc5)n4ccn3n2)cc1` yielded an Inhibition of -1.89%.
In the case of `COc1cccc(C(=O)Cn2nc3n(CCC(C)C)c(=O)c4sccc4n3c2=O)c1`, the Inhibition is reported as -4.77%.
`CCC(Sc1nnc2c(=O)n(-c3cccc(OC)c3)ccn12)C(=O)Nc1cc(OC)ccc1OC` (stereo not drawn) gave an Inhibition of -1.04%.
`Cc1ccc(-c2ccc3nn(CC(=O)Nc4cccc(Cl)c4)c(=O)n3n2)cc1C` was tested, and the Inhibition was -4.46%.
`O=C(CSc1nc2ccccc2n2cnnc12)NCc1ccccc1Cl` showed an Inhibition of 1.47%.
`O=C(CSc1nnc2c(=O)n(-c3ccccc3)ccn12)Nc1ccc2c(c1)OCCO2` was tested, and the Inhibition was 8.84%.
For `CCCCOc1ccc(-c2cc3c4nnc(SCC(=O)Nc5cccc(C#N)c5)n4ccn3n2)cc1`, the Inhibition was -7.95%.
Compound `COc1ccc(-c2cc3c4nnc(SCC(=O)N(C)c5ccccc5)n4ccn3n2)cc1` has an Inhibition of -6.7%.
`O=S(=O)(c1ccc2nncn2c1)N(Cc1cc(F)cc(F)c1)c1ccc(F)c(F)c1` showed an Inhibition of 8.61%.
With `Cc1ccc(NC(=O)Cn2nc3ccc(SCc4ccc(Cl)cc4)nn3c2=O)cc1` the Inhibition was -0.24%.
Work on `CCCCN(CC)C(=O)CSc1nnc2c(=O)n(Cc3ccccc3F)ccn12` yielded an Inhibition of 1.71%.
Compound `O=C(Cn1nc2ccc(-c3ccc(Cl)cc3)nn2c1=O)N1CCN(c2ccccc2F)CC1` has an Inhibition of 9.33%.
`COc1ccc(NC(=O)c2ccc3nn(CC(=O)Nc4ccc(C(C)=O)cc4)c(=O)n3c2)cc1` gave an Inhibition of 15.44%.
In the case of `CN(C)C(=O)CSc1nnc2c(=O)n(-c3ccc(F)cc3)ccn12`, the Inhibition is reported as 8.32%.
Compound `Cc1ccc(Cn2nc3c(=O)n(-c4cccc(F)c4)ccn3c2=O)cc1` has an Inhibition of 6.58%.
`CCOC(=O)c1ccccc1NC(=O)Cn1nc2c(Oc3ccccc3)nccn2c1=O` was tested, and the Inhibition was 12.16%.
`O=C(CCc1nnc2ccc(-c3ccc(Cl)cc3)nn12)NCc1ccc(F)cc1Cl` showed an Inhibition of 11.56%.
Work on `Cc1cc(C)c(C(=O)CSc2nnc3c(=O)n(-c4ccc(F)cc4)ccn23)cc1C` yielded an Inhibition of 6.25%.
With `O=C(Cn1nc2c(Oc3ccccc3)nccn2c1=O)Nc1ccc(F)cc1F` the Inhibition was 6.01%.
For `COc1ccc(NC(=O)Cn2nc3c(N4CCCC4)nccn3c2=O)cc1Cl`, the Inhibition was 12.62%.
`COc1cccc(CN(c2ccc(F)c(F)c2)S(=O)(=O)c2ccc3nnc(C)n3c2)c1` showed an Inhibition of 7.3%.
For `O=c1c2sccc2n2c(=O)n(Cc3ccccc3Cl)nc2n1Cc1cccs1`, the Inhibition was -1.31%.
`O=C(Cn1nc2nc(Nc3ccc(F)cc3)ccn2c1=O)Nc1cc(F)ccc1F` gave an Inhibition of 11.9%.
`Cc1ccc(C)c(Cn2nc3n(CCC(C)C)c(=O)c4sccc4n3c2=O)c1` was tested, and the Inhibition was 8.96%.
In the case of `Cc1ccc(NC(=O)Cn2nc3cc(C)nc(Nc4ccc(F)c(C)c4)n3c2=O)cc1`, the Inhibition is reported as 11.03%.
Compound `Cc1cc2nn(CC(=O)Nc3ccc(F)cc3C)c(=O)n2c(Nc2ccc(F)cc2)n1` has an Inhibition of 9.22%.
In the case of `COc1ccc(-n2ccn3c(SCC(=O)N4CCN(c5ccccc5F)CC4)nnc3c2=O)cc1`, the Inhibition is reported as 7.08%.

These compounds were tested on Escherichia coli. Settings: Concentration 32 ug.mL-1;; ASSAY_TEST Inhibition of Bacterial Growth; detection method Absorption (OD600); MEDIA CAMHB; plate type 384well; NBS; CORNING #3640; time 18 hr.
For `CC(C)(C)Sc1ccc2nn(CC(=O)Nc3ccc(Cl)cc3)c(=O)n2n1`, the Inhibition was 0.89%.
Work on `COc1ccc(NC(=O)Cn2nc3c(SCc4ccc(Cl)cc4)nccn3c2=O)cc1OC` yielded an Inhibition of -6.36%.
`Cc1cc(C)cc(Nc2nc(C)cc3nn(CC(=O)NCc4ccco4)c(=O)n23)c1` gave an Inhibition of -6.71%.
With `CC(C)Sc1ccc2nn(CC(=O)Nc3ccc(Br)cc3F)c(=O)n2n1` the Inhibition was 3.45%.
With `CCc1ccc(N(Cc2ccc(C)cc2)S(=O)(=O)c2cccn3c(C)nnc23)cc1` the Inhibition was 0.51%.
For `Cc1ccc(-n2ccn3c(=O)n(Cc4ccc(Cl)cc4)nc3c2=O)cc1C`, the Inhibition was -1.91%.
Compound `Cc1cccc(C)c1NC(=O)CSc1nnc2c3cc(-c4ccccc4)nn3ccn12` has an Inhibition of -21.37%.
`COc1ccc(-c2cc3c4nn(CC(=O)Nc5ccccc5)c(=O)n4ccn3n2)cc1` was tested, and the Inhibition was 7.52%.
`O=C(CSc1nnc2ccc(C(=O)Nc3cccc(F)c3)cn12)Nc1ccc(F)c(F)c1` showed an Inhibition of 1.09%.
For `Cc1cc(C)cc(NC(=O)Cn2nc3c(Sc4cccc(C)c4)nc4ccccc4n3c2=O)c1`, the Inhibition was 2.96%.
`Cc1cc(C)c(NC(=O)Cn2nc3c(SCc4ccc(Cl)cc4)nccn3c2=O)c(C)c1` gave an Inhibition of 0.78%.
`Cc1ccc(Oc2nccn3c(=O)n(CC(=O)Nc4ccccc4F)nc23)cc1` was tested, and the Inhibition was -1.2%.
Work on `COc1ccc(-c2cc3c4nnc(SCC(=O)NCc5ccc(Cl)cc5)n4ccn3n2)cc1` yielded an Inhibition of -4.94%.
In the case of `COc1cccc(C(=O)Cn2nc3n(CCC(C)C)c(=O)c4sccc4n3c2=O)c1`, the Inhibition is reported as -5.88%.
In the case of `CCC(Sc1nnc2c(=O)n(-c3cccc(OC)c3)ccn12)C(=O)Nc1cc(OC)ccc1OC` (stereo not drawn), the Inhibition is reported as -13.69%.
In the case of `Cc1ccc(-c2ccc3nn(CC(=O)Nc4cccc(Cl)c4)c(=O)n3n2)cc1C`, the Inhibition is reported as -9.75%.
`O=C(CSc1nc2ccccc2n2cnnc12)NCc1ccccc1Cl` gave an Inhibition of -4.49%.
Work on `O=C(CSc1nnc2c(=O)n(-c3ccccc3)ccn12)Nc1ccc2c(c1)OCCO2` yielded an Inhibition of -1.03%.
`CCCCOc1ccc(-c2cc3c4nnc(SCC(=O)Nc5cccc(C#N)c5)n4ccn3n2)cc1` gave an Inhibition of -7.05%.
For `COc1ccc(-c2cc3c4nnc(SCC(=O)N(C)c5ccccc5)n4ccn3n2)cc1`, the Inhibition was -0.99%.
Work on `O=S(=O)(c1ccc2nncn2c1)N(Cc1cc(F)cc(F)c1)c1ccc(F)c(F)c1` yielded an Inhibition of -4.86%.
`Cc1ccc(NC(=O)Cn2nc3ccc(SCc4ccc(Cl)cc4)nn3c2=O)cc1` was tested, and the Inhibition was -6.34%.
`CCCCN(CC)C(=O)CSc1nnc2c(=O)n(Cc3ccccc3F)ccn12` gave an Inhibition of -7.34%.
In the case of `O=C(Cn1nc2ccc(-c3ccc(Cl)cc3)nn2c1=O)N1CCN(c2ccccc2F)CC1`, the Inhibition is reported as -0.1%.
`COc1ccc(NC(=O)c2ccc3nn(CC(=O)Nc4ccc(C(C)=O)cc4)c(=O)n3c2)cc1` gave an Inhibition of -1.93%.
Compound `CN(C)C(=O)CSc1nnc2c(=O)n(-c3ccc(F)cc3)ccn12` has an Inhibition of 0.14%.
Work on `Cc1ccc(Cn2nc3c(=O)n(-c4cccc(F)c4)ccn3c2=O)cc1` yielded an Inhibition of -11.98%.
For `CCOC(=O)c1ccccc1NC(=O)Cn1nc2c(Oc3ccccc3)nccn2c1=O`, the Inhibition was 1.14%.
For `O=C(CCc1nnc2ccc(-c3ccc(Cl)cc3)nn12)NCc1ccc(F)cc1Cl`, the Inhibition was -1.56%.
`Cc1cc(C)c(C(=O)CSc2nnc3c(=O)n(-c4ccc(F)cc4)ccn23)cc1C` gave an Inhibition of -5.27%.
Compound `O=C(Cn1nc2c(Oc3ccccc3)nccn2c1=O)Nc1ccc(F)cc1F` has an Inhibition of -8.04%.
In the case of `COc1ccc(NC(=O)Cn2nc3c(N4CCCC4)nccn3c2=O)cc1Cl`, the Inhibition is reported as -0.96%.
`COc1cccc(CN(c2ccc(F)c(F)c2)S(=O)(=O)c2ccc3nnc(C)n3c2)c1` was tested, and the Inhibition was -2.88%.
`O=c1c2sccc2n2c(=O)n(Cc3ccccc3Cl)nc2n1Cc1cccs1` gave an Inhibition of -2.76%.
With `O=C(Cn1nc2nc(Nc3ccc(F)cc3)ccn2c1=O)Nc1cc(F)ccc1F` the Inhibition was -2.67%.
For `Cc1ccc(C)c(Cn2nc3n(CCC(C)C)c(=O)c4sccc4n3c2=O)c1`, the Inhibition was 1.02%.
In the case of `Cc1ccc(NC(=O)Cn2nc3cc(C)nc(Nc4ccc(F)c(C)c4)n3c2=O)cc1`, the Inhibition is reported as 0.27%.
Work on `Cc1cc2nn(CC(=O)Nc3ccc(F)cc3C)c(=O)n2c(Nc2ccc(F)cc2)n1` yielded an Inhibition of -3.34%.
`COc1ccc(-n2ccn3c(SCC(=O)N4CCN(c5ccccc5F)CC4)nnc3c2=O)cc1` showed an Inhibition of -4.94%.
